High-throughput results as filed in PubChem.
Rows were chosen to be rich in hits. Some 3.5% of all compounds tested hit in one or more screens of this group.
mHTT CaM bind = mutant huntingtin-calmodulin interaction inhibitors – biochemical, AlphaScreen, primary screen. AID 1671202, 2021. 190,000 tested, 3.6% active. inhibition, % at 15 µM. AlphaScreen His-mHTT/GST-CaM binding, luminescence;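 note: 0% = both proteins with DMSO and 100% = one protein alone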
Pf apPOL block = Pf-apPOL inhibitors, biochemical, fluorescence; Recombinant Pf-apPOL, molecular beacon fluorescence, 1.5 h; inhibition, % at 10 µM; 210,000 tested, 0.25% active
An asterisk follows results filed as active; . = not tested or not shown. Cut-off read from the data, not from the text of the source: active = inhibition above about 50%; inactive = the rest.

SMILES | mHTT CaM bind | Pf apPOL block
Cc1ccnc(N2CCCC(C(=O)N3CCN(c4cccc(C(F)(F)F)c4)CC3)C2)n1 (centres undefined) | 78* | 2
O=C(NCc1ccc(C(F)(F)F)cc1)C1CCN(c2cncnc2N2CCCC2)CC1 | 83* | 4
Cc1nnc(C2CCCN(C(=O)c3cc(-c4cccs4)[nH]n3)C2)s1 (centres undefined) | -8 | -10
O=[N+]([O-])c1ccccc1CN1CCCCCCC1 | -1 | -3
CCOC(=O)CNC(=O)NC1CC(=O)N(c2ccc(OC)c(OC)c2)C1 (centres undefined) | -9 | -6
O=C(O)CCC(C(=O)O)N1C(=O)C(=Cc2ccco2)SC1=S (centres undefined) | 1 | 41
Cc1ccnc(Nc2nc(CC(=O)Nc3nnc(C)s3)cs2)c1 | 56* | 22
Cc1oc2cc(O)ccc2c(=O)c1-c1ccccc1 | -3 | 0
CSC1=N/C(=C\c2ccc(N(C)C)cc2)C(=O)S1 | 23 | -7
COc1c(I)cc(Cl)c2cccnc12 | . | -4
Cc1cc(F)ccc1NC(=O)Cc1nnc(-c2ccc3ncccc3c2)o1 | 2 | -3
CC(Cl)C(=O)N1CCN(c2nccc(-c3ccc(C(C)(C)C)cc3)n2)CC1 (centres undefined) | -3 | 2
CC1CN(S(=O)(=O)c2ccc3[nH]c4c(c3c2)CCCC4)c2ccccc2O1 (centres undefined) | 96* | -4
O=C(CN1CCC2(CC1)N=C(c1ccccc1)C(=O)N2)Nc1ccc(F)c(F)c1 | 1 | -5
CCCCC(C(=O)O)n1c(O)c(C=C2C=Nc3ccccc32)sc1=S (centres undefined) | 100* | 25
CCc1ccc(NC(=O)N2CC3CCCN3c3ccccc32)cc1 (centres undefined) | 91* | 0
O=C(Cn1cc(S(=O)(=O)c2ccc(F)cc2)c2ccccc21)NC1CC1 | -5 | -6
Cc1ccccc1CNC(=O)C1(C)CCCN(S(=O)(=O)Cc2ccccc2)C1 (centres undefined) | -9 | -5
COc1ccc(C2CC(c3ccccc3)Nc3nnnn32)cc1 (centres undefined) | -1 | 2
CC(=O)N1CCN(c2cccc(Cl)c2C)C(=O)C1C (centres undefined) | -7 | -2
O=S(=O)(c1cccnc1)N1CCCC2(C1)Nc1ccccc1NC2=NC1CCCC1 (centres undefined) | 15 | -3
Cc1ncn(C23CC4CC(CC(C(=O)O)(C4)C2)C3)n1 | -4 | .
O=C(Nc1cnc(-c2cccnc2)nc1)C1CCCC1 | 2 | -4
Cc1ccc(-n2nc3c(c2NC(=O)COc2ccc(Cl)cc2)CS(=O)C3)cc1 (centres undefined) | 10 | -3
COC(=O)Oc1ccc2c(=O)c(-c3ccccc3OC)coc2c1 | 50* | 2
SMILES | mHTT CaM bind | Pf apPOL block
CCc1cccc(C)c1N(C(=O)CSc1nc2ccccc2[nH]1)C(C)COC (centres undefined) | 52* | -6
C=C[C@@H]1c2ccccc2N(S(=O)(=O)c2ccc(C)cc2)[C@H](c2ccc(C(F)(F)F)cc2)C1(C#N)C#N | 1 | -1
Cc1ccc(C(=O)Nc2nnc3ccccn23)s1 | 91* | -10
Cc1ccc(-c2cc(=O)n(CC(=O)Nc3ccc(C)c(C)c3)[nH]2)cc1 | 10 | 2
CCN1CCN(c2ncc3c(n2)CCN(Cc2cccc(Cl)c2)C3)CC1 | 78* | 1
Cn1nc(C(=O)NCc2ccccc2)c2c1CCN(C(=O)c1c(F)cccc1F)C2 | 2 | 4
N#Cc1c(C(F)(F)F)cc(-c2cccs2)n(N)c1=O | . | 2
NNc1ncnc2sc3c(c12)CCC3 | 100* | -3
CCOc1ccccc1NC(=O)c1cn2c(n1)CCCC2 | -3 | -3
COc1ccccc1N1CCN(C(=O)c2ccccc2Br)CC1 | -2 | -4
Cc1cccc(CN2CCCn3nc(C(=O)NCc4ccc(Cl)cc4)cc3C2=O)c1 | 6 | 0
Cc1ccc(NC(=O)CCc2c(C)n[nH]c2C)cc1F | -7 | -3
Cc1ccccc1-n1nc2c(c1NC(=O)c1ccc(Br)cc1)CS(=O)C2 (centres undefined) | 2 | 2
O=[N+]([O-])c1ccc(-c2csc(Nc3ccc4c(c3)OCO4)n2)cc1 | 55* | 1
Cc1cc(NC(=O)C(=O)NCC(O)c2cccc3ccccc23)no1 (centres undefined) | -11 | -10
CCN1C(=O)/C(=C2\C=Cc3ccccc3N2CC)SC1=Nc1ccc(N2CCOCC2)cc1 | 0 | -3
Cc1cc(C(=O)N2CCC(c3nnc(-c4ccc(F)cc4)o3)CC2)c(C)o1 | 100* | -5
Cc1ccc(C2=NNC(c3ccc(F)cc3)S2)cc1 (centres undefined) | 62* | .
COc1ccc(Cl)cc1NC(=O)NCCn1nc(-c2cccs2)ccc1=O | -4 | -6
CCOc1ccccc1NC(=O)CC1Nc2cc(C)c(C)cc2NC1=O (centres undefined) | 21 | 5
Cc1noc(-c2nn(C)c3c2CN(C(=O)Nc2ccc(Cl)cc2)CC3)n1 | 58* | 1
COCCc1nc(C2CCCN(C(=O)c3ccc(OC)nc3)C2)n[nH]1 (centres undefined) | 4 | -7
CN1C(=O)C2CCCCN2c2ccc(C(=O)N3CCN(c4ccccn4)CC3)cc21 (centres undefined) | 11 | 0
C=C(C)COc1ccc2c(=O)c(Oc3cccc(OC)c3)coc2c1 | -5 | 2
O=C(c1csc(-c2ccncc2)n1)N1CCC(N2CCCCC2)CC1 | -11 | -2
SMILES | mHTT CaM bind | Pf apPOL block
CCc1cc2c(=O)c(-c3ccc4c(c3)OCCO4)coc2cc1OC(=O)c1ccc(OC)c(OC)c1 | 4 | -8
CC1(C)Oc2ccccc2C2CC(c3cccs3)=NN21 (centres undefined) | 50 | -5
Cc1ccc(-c2noc(CCC(=O)N3CCC4(CC3)OCCO4)n2)cc1 | -1 | -3
COc1ccc(C2C(C(=O)Nc3ccccc3)=C(C)Nc3nc(-c4ccccc4)nn32)c(OC)c1 (centres undefined) | 44 | -1
Cc1cccc(NC(c2ccccc2[N+](=O)[O-])c2ccc3ccc(C)nc3c2O)n1 (centres undefined) | 75* | -6
CCOc1ccccc1CN1CCc2nc(N3CCN(c4ccccc4F)CC3)ncc2C1 | 66* | 4
COC(=O)c1c(NC(=O)C23CCC(C)(C(=O)C2=O)C3(C)C)sc2c1CCCC2 (centres undefined) | 9 | -6
O=C(Nc1nnc2ccccn12)c1cc(F)cc(F)c1 | 82* | -11
CN(C)c1ccc(C(=O)N2CCC(CCOc3ccccc3F)CC2)cc1 | 88* | -6
Cc1ccc(-c2nnc(N3CCC(C(=O)NCc4ccccn4)CC3)o2)cc1 | 76* | -8
COc1ccccc1N1CCN(Cc2ccc(O)c([N+](=O)[O-])c2)CC1 | -1 | -2
CCn1c(N2CCC(C(=O)Nc3cc(OC)c(OC)c(OC)c3)CC2)cc(=O)n(C)c1=O | 62* | 2
O=C(c1ccccc1)N1CCC(CCNS(=O)(=O)c2ccc(F)cc2F)CC1 | 50* | 3
